“And” between values parts separate entries of the source, which are not always exact repeats. Identical values can stand only once. Records with an inconclusive call do not appear. Entries that show only a call come without a potency. Some compounds were tested as several samples or in several runs, with calls that do not always agree. The source made the active and inactive calls. Unless noted, calls follow the shape of the dose curve; as a rule, active = well fitted curve in the direction sought with a large enough effect in the repeat runs; inconclusive = weak or mixed curves; inactive = no such curve, though single readings can be large; an effect the other way counts as inactive or inconclusive.
Tests used:
[1] = qHTS assay to identify small molecule antagonists of the androgen receptor (AR) signaling pathway using the MDA cell line in the presence of 0.5 nM R1881 - cell viability counter screen (AID 1259242); also: nearly all actives have a fitted effect of over 45% in size; also: potency is read from the fitted curve at half-maximal effect
Procedure, shortened: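 Cytotoxicity toward MDA-kb2 cells is measured by CellTiter-Fluor live-cell protease fluorescence after 16 hr compound exposure at 37C in the presence of 0.5 nM R1881 stimulator.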

[2] = qHTS assay to identify small molecule HDAC inhibitors (AID 1259364); also: nearly all actives have a fitted effect of over 45% in size; also: potency is read from the fitted curve at half-maximal effect
Procedure, shortened: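 Homogeneous cell-based luminescent assay of endogenous class I/II HDAC activity; HCT-116 cells, 2 h compound exposure, 30 min HDAC-Glo development at RT.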

[3] = qHTS assay to identify small molecule agonists of the sonic hedgehog signaling (Shh) pathway - cell viability counter screen (AID 1259366); also: nearly all actives have a fitted effect of over 50% in size; also: potency is read from the fitted curve at half-maximal effect
Procedure, shortened: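 NIH/3T3-derived 3T3 Gli1-Luc cells (stable Gli1-responsive firefly luciferase reporter) were seeded, rested 4 hr at 37 C/5% CO2, then exposed to compounds in DMSO for 24 hr; viability was read by CellTiter-Fluor fluorescence in the same wells.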

[4] = qHTS assay to identify small molecule antagonists of the sonic hedgehog signaling (Shh) pathway - cell viability counter screen (AID 1259367); also: nearly all actives have a fitted effect of over 55% in size; also: potency is read from the fitted curve at half-maximal effect
Procedure, shortened: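 Using CellTiter-Fluor, viability of Gli1-Luc reporter 3T3 cells is read by fluorescence in the wells used for the Shh luciferase assay. Treatment lasts 23 hr with conditioned medium, then reagent 1 hr at 37C.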

[5] = qHTS assay to identify small molecule agonists of the sonic hedgehog signaling (Shh) pathway (AID 1259368; calls by dose curve; also: series mostly up to about 92 µM; nearly all actives have a fitted effect of over 15% in size)
Procedure, shortened: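 Steps: seed 3T3 Gli1-Luc cells, incubate 4 hr at 37 C, pin-transfer compounds in DMSO alongside a positive control, incubate 24 hr, add luciferase detection reagent, wait 30 min at room temperature, read luminescence.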

[6] = qHTS assay to identify small molecule antagonists of the sonic hedgehog signaling (Shh) pathway (AID 1259369; calls by dose curve; also: nearly all actives have a fitted effect of over 45% in size; also: potency is read from the fitted curve at half-maximal effect)
Procedure, shortened: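 Inhibition of Shh signalling is measured as reduced Gli1-response-element firefly luciferase output in an NIH/3T3-derived stable reporter clone stimulated with conditioned medium for 24hr.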

[7] = target: Estrogen receptor beta (Homo sapiens) (UniProt Q92731); experiment: qHTS assay to identify small molecule agonists of the estrogen receptor beta (ER-beta) signaling pathway (AID 1259377; active = well fitted activation curve with a large enough effect in the signal ratio in the repeat runs, not every such curve was filed as active; the % refers to the signal ratio)
Sequence of Estrogen receptor beta (Homo sapiens) (Q92731 whole entry, looked up): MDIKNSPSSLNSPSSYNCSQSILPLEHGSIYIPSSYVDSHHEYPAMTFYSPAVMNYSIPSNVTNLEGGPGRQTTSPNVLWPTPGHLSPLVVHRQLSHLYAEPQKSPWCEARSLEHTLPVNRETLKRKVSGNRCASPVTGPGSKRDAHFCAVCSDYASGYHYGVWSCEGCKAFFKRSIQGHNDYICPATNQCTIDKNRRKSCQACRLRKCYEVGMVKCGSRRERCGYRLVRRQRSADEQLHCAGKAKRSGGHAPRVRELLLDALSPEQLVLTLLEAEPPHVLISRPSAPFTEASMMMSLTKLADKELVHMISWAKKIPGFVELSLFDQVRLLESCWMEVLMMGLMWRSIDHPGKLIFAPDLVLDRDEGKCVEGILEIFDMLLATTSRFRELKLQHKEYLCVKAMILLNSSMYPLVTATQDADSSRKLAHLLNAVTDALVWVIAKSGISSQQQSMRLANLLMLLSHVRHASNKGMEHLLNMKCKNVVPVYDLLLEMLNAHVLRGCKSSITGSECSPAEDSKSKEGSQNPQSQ
Procedure, shortened: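 ER-beta-UAS-bla HEK293T (GripTite) cells carrying a UAS-driven beta-lactamase reporter, in medium with 2% charcoal-stripped FBS, were exposed to compounds for 16 hr at 37C; LiveBLAzer B/G FRET substrate was then added and fluorescence read after 2 hours at room temperature.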

[8] = target: Estrogen receptor beta (Homo sapiens) (UniProt Q92731); experiment: qHTS assay to identify small molecule antagonists of the estrogen receptor beta (ER-beta) signaling pathway (AID 1259378; active = well fitted inhibition curve with a large enough effect in the signal ratio in the repeat runs, not every such curve was filed as active; the % refers to the signal ratio)
Procedure, shortened: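 Antagonist mode: compounds added to beta-lactamase reporter HEK293T ER-beta-UAS cells stimulated with E2 (1nM final), 16 hr at 37C. LiveBLAzer B/G FRET substrate, 2 hours room temperature, fluorescence read-out.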

[9] = qHTS assay to identify small molecule agonists of the androgen receptor (AR) signaling pathway in the presence of an antagonist - cell viability counter screen (AID 1259379); also: nearly all actives have a fitted effect of over 25% in size; also: potency is read from the fitted curve at half-maximal effect
Procedure, shortened: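 Fluorescence from CellTiter-Fluor, added after 15 hr and read 1 hr later, gave cell viability. Cells were MDA-kb2 exposed to compounds (15 concentrations) in the presence of 3.0uM nilutamide at 37C, 0% CO2.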

[10] = qHTS assay to identify small molecule agonists of the estrogen receptor beta (ER-beta) signaling pathway - cell viability counter screen (AID 1259380); also: nearly all actives have a fitted effect of over 30% in size; also: potency is read from the fitted curve at half-maximal effect
Procedure, shortened: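 Same-well viability counter screen. Cells: ER-beta-UAS-bla HEK293T, plated 6 hr before compound, in 2% charcoal-stripped FBS. Compound exposure 16 hr, 37C; viability by CellTiter-Glo luminescence after 30 min at room temperature.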

[11] = qHTS assay to identify small molecule agonists of the estrogen receptor alpha (ER-alpha) signaling pathway in the presence of an antagonist - cell viability counter screen (AID 1259386);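 also: cells exposed to compounds for 22 h at 37 °C before the viability read; nearly all actives have a fitted effect of over 30% in size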; also: potency is read from the fitted curve at half-maximal effect
Procedure, shortened: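 Cells are starved of estrogens for 5 days in charcoal-stripped serum, seeded for 24hr and co-treated with ICI-182,780 (10.0nM final) and test compounds. After 22hr at 37C, viability is read as CellTiter-Fluor fluorescence.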

[12] = target: Estrogen receptor (Homo sapiens) (UniProt P03372); experiment: qHTS assay to identify small molecule antagonists of the estrogen receptor alpha (ER-alpha) signaling pathway using the BG1 cell line in the presence of 0.1 nM 17-beta-estradiol (AID 1259244); also: nearly all actives have a fitted effect of over 50% in size; also: potency is read from the fitted curve at half-maximal effect
Sequence of Estrogen receptor (Homo sapiens) (P03372 whole entry, looked up): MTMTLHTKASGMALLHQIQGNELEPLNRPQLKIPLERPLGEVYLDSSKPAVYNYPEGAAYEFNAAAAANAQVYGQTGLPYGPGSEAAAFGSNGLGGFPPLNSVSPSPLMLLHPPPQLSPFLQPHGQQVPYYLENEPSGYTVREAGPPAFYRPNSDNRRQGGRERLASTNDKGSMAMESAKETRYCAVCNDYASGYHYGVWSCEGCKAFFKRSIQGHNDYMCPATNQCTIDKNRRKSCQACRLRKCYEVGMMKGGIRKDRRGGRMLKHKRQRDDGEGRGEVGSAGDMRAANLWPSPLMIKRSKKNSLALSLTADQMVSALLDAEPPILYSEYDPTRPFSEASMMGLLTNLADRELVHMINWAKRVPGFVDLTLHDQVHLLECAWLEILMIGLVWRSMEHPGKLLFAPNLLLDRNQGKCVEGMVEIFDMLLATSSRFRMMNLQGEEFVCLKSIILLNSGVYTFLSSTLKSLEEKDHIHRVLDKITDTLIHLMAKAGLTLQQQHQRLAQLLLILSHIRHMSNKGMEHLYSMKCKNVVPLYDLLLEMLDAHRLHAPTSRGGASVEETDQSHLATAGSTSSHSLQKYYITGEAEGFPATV
Procedure, shortened: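 After 5 days in hormone-depleted medium (charcoal-stripped serum, no phenol red), VM7Luc4E2 cells were seeded, incubated 24 h, then co-treated with compound and 0.1 nM (final) estradiol for 22 h before luminescence detection.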

[13] = qHTS assay to identify small molecule phospholipidosis (PLD) inducers (AID 1259344; active = well fitted curve in the direction sought with a large enough effect; an effect the other way counts as inactive or inconclusive)
Procedure, shortened: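 Fluorescent phospholipid staining (LipidTOX Red) measured by automated microscopy in fixed HepG2 cells after 24 h treatment; nuclei counterstained with Hoechst 33342; amiodarone as reference inducer.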

[14] = qHTS assay to identify small molecule HDAC inhibitors - cell viability counter screen (AID 1259365); also: series mostly up to about 92 µM; nearly all actives have a fitted effect of over 50% in size
Procedure, shortened: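 Wild-type HCT-116 cells were seeded at 1,500 per well, incubated overnight at 37 C, then exposed to compounds in DMSO for 2hr. Viability was read by CellTiter-Glo luminescence after 30min at room temperature.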

[15] = qHTS assay to identify small molecule agonists or antagonists of the thyroid stimulating hormone receptor (TSHR) signaling pathway - wild type cell line counter screen (AID 1259384; calls by dose curve)
Procedure, shortened: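 Counter screen in untransfected Hek293: compounds (15-point titration, triplicate) plus phosphodiesterase inhibitor Ro20-1724 added after 18 h plating; 30 min RT. Intracellular cAMP via competitive d2/cryptate immunoassay, 1 h incubation.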

[16] = target: Thyrotropin receptor (Homo sapiens) (UniProt P16473); experiment: qHTS assay to identify small molecule antagonists of the thyroid stimulating hormone receptor (TSHR) signaling pathway (AID 1259385; calls by dose curve; also: nearly all actives have a fitted effect of over 20% in size)
Sequence of Thyrotropin receptor (Homo sapiens) (P16473 whole entry, looked up): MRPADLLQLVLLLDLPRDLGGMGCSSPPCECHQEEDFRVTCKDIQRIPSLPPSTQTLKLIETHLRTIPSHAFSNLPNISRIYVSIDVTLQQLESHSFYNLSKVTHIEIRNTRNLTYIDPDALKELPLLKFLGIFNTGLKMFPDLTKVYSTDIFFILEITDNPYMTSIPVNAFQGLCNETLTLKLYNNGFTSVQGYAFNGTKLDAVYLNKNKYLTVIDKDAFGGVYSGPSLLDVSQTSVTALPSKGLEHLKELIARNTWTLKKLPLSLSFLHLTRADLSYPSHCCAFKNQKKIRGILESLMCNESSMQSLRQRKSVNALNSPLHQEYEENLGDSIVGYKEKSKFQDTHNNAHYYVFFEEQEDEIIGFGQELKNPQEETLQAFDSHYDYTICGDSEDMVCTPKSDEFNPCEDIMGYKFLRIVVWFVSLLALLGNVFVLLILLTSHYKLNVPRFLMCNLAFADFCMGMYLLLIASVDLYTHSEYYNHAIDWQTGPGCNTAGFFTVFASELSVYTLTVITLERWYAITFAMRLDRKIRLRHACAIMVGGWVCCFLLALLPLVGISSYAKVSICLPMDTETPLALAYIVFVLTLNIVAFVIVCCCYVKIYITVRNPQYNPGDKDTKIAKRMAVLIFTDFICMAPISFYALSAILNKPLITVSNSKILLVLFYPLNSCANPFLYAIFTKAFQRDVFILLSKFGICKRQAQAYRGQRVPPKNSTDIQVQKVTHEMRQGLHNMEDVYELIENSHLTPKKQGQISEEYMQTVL
Procedure, shortened: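 Antagonist mode: compound-treated TSHR-expressing HEK293 cells were stimulated with 1.5 ng/mL TSH (final) in presence of Ro20-1724 for 30 min at RT. HTRF cAMP detection after 1 h; each compound tested at 15 concentrations, triplicate.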

[17] = target: Androgen receptor (Homo sapiens) (UniProt P10275); experiment: qHTS assay to identify small molecule agonists of the androgen receptor (AR) signaling pathway in the presence of an antagonist (AID 1259381; calls by dose curve; also: nearly all actives have a fitted effect of over 15% in size)
Sequence of Androgen receptor (Homo sapiens) (P10275 whole entry, looked up): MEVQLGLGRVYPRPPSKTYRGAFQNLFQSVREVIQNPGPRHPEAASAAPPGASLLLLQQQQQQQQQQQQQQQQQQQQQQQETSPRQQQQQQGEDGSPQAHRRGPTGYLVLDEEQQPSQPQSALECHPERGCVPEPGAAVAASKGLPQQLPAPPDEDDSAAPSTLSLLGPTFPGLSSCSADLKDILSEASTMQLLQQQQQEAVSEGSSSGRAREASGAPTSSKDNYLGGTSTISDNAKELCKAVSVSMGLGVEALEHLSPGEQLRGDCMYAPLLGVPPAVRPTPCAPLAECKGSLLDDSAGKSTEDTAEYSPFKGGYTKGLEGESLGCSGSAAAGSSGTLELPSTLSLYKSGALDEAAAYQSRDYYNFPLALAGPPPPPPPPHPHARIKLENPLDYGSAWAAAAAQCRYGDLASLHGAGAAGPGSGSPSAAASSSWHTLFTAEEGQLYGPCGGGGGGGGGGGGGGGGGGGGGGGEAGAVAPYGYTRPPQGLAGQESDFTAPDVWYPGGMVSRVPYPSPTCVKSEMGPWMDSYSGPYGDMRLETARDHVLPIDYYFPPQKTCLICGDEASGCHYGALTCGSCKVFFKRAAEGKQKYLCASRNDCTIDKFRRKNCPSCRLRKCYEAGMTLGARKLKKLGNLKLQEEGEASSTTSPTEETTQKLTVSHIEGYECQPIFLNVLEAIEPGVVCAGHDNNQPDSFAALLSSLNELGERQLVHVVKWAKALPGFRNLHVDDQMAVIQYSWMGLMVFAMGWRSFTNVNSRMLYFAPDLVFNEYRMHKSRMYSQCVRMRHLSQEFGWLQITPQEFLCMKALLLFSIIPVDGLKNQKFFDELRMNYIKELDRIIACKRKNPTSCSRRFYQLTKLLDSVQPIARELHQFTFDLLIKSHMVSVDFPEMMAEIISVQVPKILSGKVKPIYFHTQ
Procedure, shortened: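 Cells are MDA-kb2 (human breast carcinoma, MMTV-luc, AR/GR responsive). Nilutamide is present at 3.0uM final throughout; compounds are added at 15 concentrations and incubated 16hr at 37C before ONE-Glo luminescence detection.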

[18] = qHTS assay to identify small molecule antagonists of the estrogen receptor beta (ER-beta) signaling pathway - cell viability counter screen (AID 1259382); also: nearly all actives have a fitted effect of over 55% in size; also: potency is read from the fitted curve at half-maximal effect
Procedure, shortened: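 Following a 6 hr plating period, HEK293T cells carrying a UAS-driven beta-lactamase reporter under ER-beta control received compounds and 1nM E2 (final). After 16 hr at 37C and 2 hr substrate loading, CellTiter-Glo luminescence indicated viability.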

[19] = target: Estrogen receptor (Homo sapiens) (UniProt P03372); experiment: qHTS assay to identify small molecule agonists of the estrogen receptor alpha (ER-alpha) signaling pathway in the presence of an antagonist (AID 1259383; calls by dose curve; also: top concentration of the series differs between compounds; nearly all actives have a fitted effect of over 15% in size)
Procedure, shortened: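 Cells are hormone-deprived for 5 days (charcoal-stripped FBS, no phenol red), plated for 24hr, spiked with 10.0nM ICI-182,780, then dosed at 15 concentrations. After 22hr at 37C, ONE-Glo luminescence reports ERE-luciferase activity.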

Row | SMILES | Potency [1] | Potency [2] | Potency [3] | Potency [4] | outcome [5] | Potency [6] | Potency [7] | Potency [8] | Potency [9] | Potency [10] | Potency [11] | Potency [12] | Potency [13] | Potency [14] | Potency [15] | Potency [16] | Potency [17] | Potency [18] | Potency [19]
1 | NS(=O)(=O)O | inactive | inactive | inactive | inactive | inactive | inactive | inactive | inactive | inactive | inactive | inactive | – | – | – | – | – | – | – | –
2 | Nc1ccc([N+](=O)[O-])cc1O | – | – | 30.6 µM (active) | – | inactive | – | – | – | 30.6 µM (active) | – | 27.3 µM (active) | inactive | inactive | inactive | – | – | – | – | –
3 | CC1(C)S[C@@H]2[C@H](NC(=O)[C@H](N)c3ccccc3)C(=O)N2[C@H]1C(=O)O | inactive | inactive | inactive | – | inactive | inactive | – | – | inactive | inactive | inactive | – | – | inactive | inactive | inactive | – | – | –
4 | O=C(Nc1ncc([N+](=O)[O-])s1)c1cccs1 | – | 0.422 µM (active) | inactive | – | – | inactive | – | – | 26.6 µM (active) | – | 26.6 µM (active) | inactive | inactive | – | inactive | inactive | inactive | – | –
5 | CCCCCCCCCCCC[N+](C)(C)Cc1ccccc1 | 47.6 µM (active) and 37.4 µM (active) and 13.3 µM (active) | inactive | 53.4 µM (active) and 52.8 µM (active) and 16.8 µM (active) | 66.4 µM (active) | inactive | 2.13 µM (active) and 419 nM (active) and 3.76 µM (active) | – | – | 23.9 µM (active) and 33.3 µM (active) and 26.6 µM (active) | 30 µM (active) and 29.7 µM (active) and 10.6 µM (active) | 67.3 µM (active) and 74.5 µM (active) and inactive | – | inactive | – | inactive | inactive | – | 26.8 µM (active) and 37.4 µM (active) and 11.9 µM (active) | –
6 | NC(=O)n1c(O)c(C(=O)c2cccs2)c2cc(Cl)ccc21 | – | inactive | – | – | inactive | 10.6 µM (active) | – | – | 29.8 µM (active) | – | 29.8 µM (active) | 13.3 µM (active) | inactive | inactive | inactive | inactive | – | inactive | inactive
7 | Nc1ccc(O)c([N+](=O)[O-])c1 | – | – | 43.3 µM (active) | – | inactive | 13.5 µM (active) | – | – | 27.3 µM (active) | – | 43.3 µM (active) | – | inactive | – | – | – | – | inactive | inactive
8 | CNNCc1ccc(C(=O)NC(C)C)cc1 | inactive | inactive | inactive | inactive | inactive | inactive | inactive | inactive | inactive | inactive | inactive | – | inactive | – | inactive | inactive | – | inactive | –
9 | CCCCC(CC)C(=O)O (stereo not given) | inactive | inactive | inactive | inactive | inactive | inactive | – | – | inactive | inactive | inactive | – | – | inactive | inactive | inactive | – | inactive | –
10 | CN1CCC[C@H]1c1cccnc1 | inactive | inactive | inactive | – | inactive | inactive | – | – | inactive | inactive | inactive | – | – | inactive | – | – | – | – | –
11 | CCCCNC(=O)NS(=O)(=O)c1ccc(C)cc1 | inactive | inactive | inactive | inactive | inactive | inactive | – | – | inactive | inactive | inactive | – | inactive | – | – | – | – | inactive | –
12 | CC1(C)O[C@@H]2C[C@H]3[C@@H]4CCC5=CC(=O)C=C[C@]5(C)[C@@]4(F)[C@@H](O)C[C@]3(C)[C@]2(C(=O)CO)O1 | inactive | inactive | inactive | – | inactive | inactive | inactive | inactive | inactive | inactive | inactive | – | inactive | – | – | – | – | – | –
13 | Nc1ccc(S(N)(=O)=O)cc1 | inactive | inactive | inactive | inactive | inactive | inactive | inactive | inactive | inactive | inactive | inactive | – | inactive | – | inactive | inactive | – | – | –
14 | CCCC[P+](CCCC)(CCCC)CCCC | inactive | inactive | inactive | inactive | inactive | inactive | – | – | 60.9 µM (active) and 62.3 µM (active) and 61.1 µM (active) | – | inactive | – | – | inactive | inactive | inactive | – | – | –
15 | Cc1cn([C@H]2C=C[C@@H](CO)O2)c(=O)[nH]c1=O | inactive | inactive | inactive | – | inactive | inactive | inactive | inactive | inactive | inactive | inactive | – | inactive | – | inactive | inactive | – | inactive | –
